Consider 61 molecules from PubChem BioAssay AID463173 (ICCB-Longwood Screening Facility, Harvard Medical School, 2010).

Screen size: about 52,000 compounds; about 4,300 (8.3%) were called active. This excerpt belongs to a sample that is enriched for actives. A number with no mark means an inactive call. Cut-off read from the data, not from the text of the source: active = survival mostly below about 52% (no sharp cut-off); inactive = mostly above about 56%.

This experiment relates to DeltatarO mutant. The experiment can be described thus: S. aureus survival, RN4220 and DeltatarO strains – OD600, teichoic acid synthesis inhibitors, primary screen (AID 463173). To be noted: S. aureus RN4220 wild type/DeltatarO growth, OD600, 18 h, hits give low values, screened at 18.75 µg/mL (by protocol).
With `COc1ccc(Cc2nnc(C(=O)NCCCN3CCN(c4ccccc4F)CC3)o2)cc1OC`, the survival was 78%.

Turning to `CCCCc1nn2c(=O)cc(COC(=O)c3ccccc3NC(=O)c3ccccc3OC)nc2s1`, the survival is 84%.

`O=C1CC(c2c(Cl)cccc2Cl)c2c(ccc3ccccc23)N1` (stereo unspecified): the survival was 73%.

Take `CC(C)CCNC(=O)CSc1c2c(nc3ccc(Cl)cc13)CCCC2`: the survival was 51% (active).

On to `CC1Cc2cc(S(=O)(=O)CCC(=O)Nc3ccccc3F)ccc2N1C(=O)C1CC1` (stereo unspecified), for which the survival was 100%.

Regarding `COc1ccc(-c2noc(-c3nnn(-c4ccc(C(C)C)cc4)c3C)n2)cc1OC`, the survival is 67%.

As to `Cc1ccc(-c2nc3ccc(Cl)cn3c2Nc2ccccc2C)s1`, the survival was 107%.

Regarding `CCc1nn(CC(=O)N2CCN(c3cccc(OC)c3)CC2)c(=O)c2cc3occc3n12`, the survival is 91%.

As for `O=C(CSc1n[nH]c(-c2ccccc2)n1)N1CCN(c2ccc(F)cc2)CC1`, the survival was 65%.

Consider `COc1ccc(Cn2c(=O)sc3ccccc32)cc1`, for which the survival was 74%.

Regarding `O=C(CS(=O)(=O)Cc1ccccc1)Nc1ccc2c(c1)OCO2`, the survival is 69%.

Take `Cc1ccc(C2C=C(c3ccc(Cl)cc3)Nc3nc(NC(=O)c4ccco4)nn32)cc1` (stereo unspecified): the survival is 67%.

Take `O=C(CCc1ccccc1)N/N=C/c1ccco1`: the survival was 104%.

Regarding `Cc1ccc(C)c(NC(=O)C2CCCN2S(=O)(=O)c2ccc3c(c2)n(C)c(=O)c(=O)n3C)c1` (stereo unspecified), the survival was 38% (active).

Take `Cc1ccc(Cl)cc1-n1c(SCC(=O)NCc2ccccc2)nc2n[nH]c(C)c2c1=N`: the survival was 81%.

For the molecule `COc1cc2ccccc2cc1C(=O)Nc1cccc(-c2nc3cc(C)c(C)cc3o2)c1`, the survival is 41% (active).

On to `Cc1cccc(-c2noc(CSc3nc(-c4ccc(F)cc4)cc(=O)[nH]3)n2)c1`, for which the survival was 83%.

On to `CS(=O)(=O)n1c(=O)sc2ccccc21`, for which the survival is 99%.

Consider `Cc1ccc(OCC(=O)Nc2cccc(OCc3cc(=O)n4cccc(C)c4n3)c2)cc1C`, for which the survival is 122%.

Turning to `CC(=O)N1c2ccc(S(=O)(=O)NCCC(=O)Nc3ccc(Br)c(C)c3)cc2CC1C` (stereo unspecified), the survival is 90%.

Consider `COC(=O)CN1C(C(=O)c2ccccc2)=C(OC(=O)c2ccc(F)cc2)c2ccccc2S1(=O)=O`, for which the survival is 56%.

For `O=C(O)CCc1ccc(-c2ccc(F)cc2)n1CCC(=O)O`, the survival is 103%.

On to `COc1cc(NC(=O)CCc2c(C)nc3nc(-c4cc(OC)cc(OC)c4)nn3c2C)cc(OC)c1`, for which the survival was 83%.

On to `COCCNC(=O)c1cc2n(n1)CCCN(Cc1ccc(C)cc1)C2=O`, for which the survival was 78%.

Turning to `CN(C(=O)c1cc(-c2ccccc2O)on1)c1ccccc1`, the survival is 40% (active).

As for `CCOc1ccc(Cn2c(CNS(=O)(=O)c3ccc(CC)cc3)nc3cccnc32)cc1`, the survival is 95%.

As for `CCOC(=O)c1c(NC(=O)COc2ccc(C(C)(C)C)cc2)sc2c1CCCC2`, the survival was 75%.

For the molecule `CC(C)Sc1ncc(Cl)c(C(=O)Nc2c(C(=O)Nc3ccccc3)oc3ccccc23)n1`, the survival was 61%.

As for `Clc1ccc(-c2csc(=Nc3ccccc3)n2Cc2ccc3c(c2)OCO3)cc1`, the survival was 95%.

`COc1ccc(C(=O)/C=C/c2cn(CC(O)CN3CCc4ccccc43)c3ccccc23)cc1OC` (stereo unspecified): the survival is 68%.

In the case of `Clc1ccccc1Cn1cccc1C1=NC(Cc2ccccc2)CO1` (stereo unspecified), the survival is 40% (active).

Regarding `Cc1cc(C)cc(NC(=O)CSc2nc(-c3ccccc3)c3cc(F)ccc3n2)c1`, the survival was 87%.

Consider `COc1ccc(CCNC(=O)CSc2ncc3c(n2)-c2cc(Cl)ccc2N(Cc2ccccc2)S3(=O)=O)cc1OC`, for which the survival was 87%.

Take `CCc1ccc(NC(=O)c2cc(-c3cccs3)on2)cc1`: the survival was 161%.

On to `CCCCC(c1nnnn1C(C)C)N1CCN(c2ccc(F)cc2)CC1` (stereo unspecified), for which the survival is 85%.

With `CCc1nn2c(=O)cc(COC(=O)c3ccc(NC(=O)CCc4ccccc4)cc3)nc2s1`, the survival is 99%.

In the case of `CCOC(=O)c1cc2c(=O)n3ccccc3nc2n(Cc2ccco2)c1=NC(=O)c1ccc(C(C)(C)C)cc1`, the survival is 36% (active).

With `O=C(CSc1nnc2c(n1)[nH]c1ccccc12)Nc1ccccc1`, the survival is 89%.

On to `CCC1CCCCN1C(=O)Cn1c(=O)n(-c2ccccc2C(F)(F)F)c(=O)c2c(C)c(C(=O)N(C)C)sc21` (stereo unspecified), for which the survival was 80%.

As for `COC(=O)c1ccc(NC(=O)c2nn(C)c3c2CS(=O)(=O)c2ccccc2-3)cc1`, the survival is 81%.

For the molecule `COCCn1c(C)cc(O)c(C(c2ccc(F)cc2)N2CCN(c3ccccc3)CC2)c1=O` (stereo unspecified), the survival is 47% (active).

With `CC(NC(=O)C(=O)Nc1c2c(nn1-c1ccccc1)CSC2)c1ccccc1` (stereo unspecified), the survival is 61%.

In the case of `N#Cc1c(NC(=O)C2CC(=O)NN2Cc2ccccc2)sc2c1CCCC2` (stereo unspecified), the survival is 82%.

As for `Cc1c2cnn(CC(=O)NCc3ccc(Cl)cc3)c(=O)c2c(C)n1Cc1ccc(F)cc1`, the survival was 62%.

In the case of `COc1cccc(CNC(=O)CSC2=Nc3ccccc3N=C(c3ccc(F)cc3)C2)c1`, the survival was 117%.

With `Cc1nn(CCCC(=O)Nc2cc(C(F)(F)F)ccc2Cl)c(=O)c2c1sc1ccccc12`, the survival is 78%.

Take `CCN1CCOC(=O)C1CC(=O)Nc1cc(C)cc(C)c1` (stereo unspecified): the survival was 142%.

For `Cc1ccc(-n2nc(C(=O)N3CCN(c4cccc(C(F)(F)F)c4)CC3)c3c4ccccc4n(C)c3c2=O)cc1`, the survival is 95%.

`COc1cccc(CNC(=O)C2(c3cccs3)CCOCC2)c1`: the survival was 92%.

In the case of `COc1ccc(-c2nnn3c2nc(N2CCCC(C)C2)c2ccccc23)cc1` (stereo unspecified), the survival is -3% (active).

For the molecule `COc1ccc(-c2cn3c(n2)sc2cc(C(=O)NC4CCCCC4)ccc23)cc1`, the survival was 79%.

Regarding `CCCn1c(NCc2ccc(N(CC)CC)cc2)nc2ccccc21`, the survival was 29% (active).

Regarding `COc1ccccc1C(=O)Nc1c(C(=O)Nc2ccccc2F)oc2ccccc12`, the survival was 13% (active).

Consider `CCC(=O)Nc1ccccc1-c1nc2ccccc2n(CC(=O)c2ccc(Br)cc2)c1=O`, for which the survival was 29% (active).

Take `COc1cccc(CNC(=O)c2c3c(nc4ccccc24)C(=O)N(C2CCCCC2)C3)c1`: the survival is 46% (active).

In the case of `COc1ccc(-c2nnn(CC(=O)N(Cc3ccccc3)C(C)C(=O)NC3CCCC3)n2)cc1OC` (stereo unspecified), the survival was 84%.

On to `CCc1cccc(CC)c1NC(=O)Cn1nnc2sc(-c3ccccc3)cc2c1=O`, for which the survival was 49%.

`Cc1cccc(CCNC(=O)C2CCCN(S(=O)(=O)c3ccc4c(c3)oc(=O)n4C)C2)c1` (stereo unspecified): the survival is 102%.

As for `CCN(C(=O)c1coc(=O)c2ccccc12)c1ccccc1C`, the survival was 113%.

Consider `Cc1ccc(CNc2oc(-c3ccc(COc4ccc(C)cc4)o3)nc2C#N)cc1`, for which the survival was 65%.

As to `COc1ccccc1Nc1ncnc2scc(-c3ccc(F)cc3)c12`, the survival is 115%.
